{"source": "PubChem BioAssay (NCATS)", "note": "Inconclusive results are not listed. Activity calls are given as the source filed them. Calls follow the shape of the full dose curve. Potency is read from the fitted curve at half-maximal effect.", "data": [{"assay": "Confirmatory qHTS to identify inhibitors of SARS-CoV-2 cell entry (AID 1645844); also: nearly all actives have a fitted effect of over 45% in size", "conditions": "SARS-CoV-2 pseudotyped particle cell entry, luciferase; series mostly up to 57.2 µM", "description": "Assay Provider: Wei Zheng, Ph.D.\nNational Center for Advancing Translational Sciences, National Institute of Health, Rockville, MD.\nSARS-CoV-2 spike protein, within the viral envelope, mediates viral attachment and infection of host cells. The SARS-CoV-2 spike protein specifically binds to the host receptor ACE2 (Angiotensin-converting enzyme 2). This interaction promotes endocytosis of the viral particle, additional events lead to viral-host cell membrane fusion and release of the viral contents, allowing viral replication.\nWhile SARS-CoV-2 requires BSL-3 facilities for live virus work, pseudotyped partices (PP) that incorporate SARS-CoV-2 spike proteins without replication elements could facilitate studies on viral entry mechanisms in a BSL-2 setting. This PP cell entry assay could also enable screening of small molecule compound libraries in BSL-2 setting to identify inhibitors of SARS-CoV-2 cell entry.\nSEQUENCE No. (e.g., 1, 2, 3, etc.); […] (e.g., Cells, Incubation, Reagent, etc.); VALUE and DESCRIPTION.\n1. Cells. Seed 1500 HEK293-ACE2 cells (Expi293F with stable expression of human ACE2) in 2 uL/well media (DMEM, 10% FBS, 1x L-glutamine, 1x Pen/Strep, 1 ug/ml puromycin) in white 1536-well assay plates (Greiner #782073).\n2. Incubation. Incubate at 37C with 5% CO2 overnight (~16 h).\n3. Compounds. Dispense 23 nL/well compounds in DMSO via pin transfer.\n4. Incubation. Incubate for 1 hr at 37C 5% CO2.\n5. Reagent. Dispense 2 uL/well of SARS-CoV-2-S pseudotyped particles (PP). [a] PPs are produced with murine leukemia virus pseudotyping). [b] SARS-CoV-2-S is Wuhan-Hu-1 sequence (BEI #NR-52420) with C-terminal 19 amino acid truncation.\n6. Centrifugation. […]\n7. Incubation. Incubate at for 48 hr at 37C 5% CO2\n8. Centrifugation. Remove supernatant with gentle centrifugation using a Blue Washer (BlueCat Bio).\n9. Reagent. Dispense 4 uL/well of Bright-Glo Luciferase detection reagent (Promega #E2620).\n10. Incubation. Incubate for 5 min at room temperature.\n11. Detection. Read luminescence signal (Viewlux plate reader, PerkinElmer). Data was normalized with wells containing SARS-CoV-2-S PP as 100%, and wells containing bald PP (no fusion protein) as 0%.", "values": [{"smiles": "CC(C)[C@H](C(=O)Nc1ccc(C(=O)NO)cc1)c1ccccc1", "Potency": "inactive"}, {"smiles": "Cc1cc(Nc2nc(N[C@@H](C)c3ncc(F)cn3)ncc2Cl)n[nH]1", "Potency": "2710 nM (active)"}, {"smiles": "CNC(=O)c1cc(Oc2ccc(NC(=O)Nc3ccc(Cl)c(C(F)(F)F)c3)c(F)c2)ccn1", "Potency": "8570 nM (active)"}, {"smiles": "Cc1cc(Nc2cc(N3CCN(C)CC3)nc(Sc3ccc(NC(=O)C4CC4)cc3)n2)n[nH]1", "Potency": "121 nM (active)"}, {"smiles": "CC(C)(C)c1cnc(CSc2cnc(NC(=O)C3CCNCC3)s2)o1", "Potency": "4290 nM (active)"}, {"smiles": "O=C(Nc1ccncc1)C(=O)c1cn(Cc2ccc(Cl)cc2)c2ccccc12", "Potency": "961 nM (active)"}, {"smiles": "COc1cc([C@@H]2c3cc4c(cc3[C@@H](O)C3COC(=O)C32)OCO4)cc(OC)c1O", "note": "(stereo partly drawn)", "Potency": "1710 nM (active)"}, {"smiles": "O=C(c1cc(Cc2n[nH]c(=O)c3ccccc23)ccc1F)N1CCN(C(=O)C2CC2)CC1", "Potency": "27100 nM (active)"}, {"smiles": "CN1CC[C@@H](c2c(O)cc(O)c3c(=O)cc(-c4ccccc4Cl)oc23)[C@@H](O)C1", "Potency": "1210 nM (active)"}, {"smiles": "COc1cc2nccc(Oc3ccc(NC(=O)C4(C(=O)Nc5ccc(F)cc5)CC4)cc3)c2cc1OC", "Potency": "2150 nM (active)"}, {"smiles": "Cc1ccc(C(N)=O)cc1Nc1nccc(-c2cn(C(C)C)c3cnccc23)n1", "Potency": "1710 nM (active)"}, {"smiles": "CC(=O)Nc1ccc([C@H](C)C(=O)Nc2ncc(C(C)C)s2)cc1", "Potency": "4820 nM (active)"}, {"smiles": "N#CCNC(=O)c1ccc(-c2ccnc(Nc3ccc(N4CCOCC4)cc3)n2)cc1", "Potency": "9610 nM (active)"}, {"smiles": "CCCS(=O)(=O)Nc1ccc(F)c(C(=O)c2c[nH]c3ncc(-c4ccc(Cl)cc4)cc23)c1F", "Potency": "68.1 nM (active)"}, {"smiles": "COc1cc(Nc2ncc3c(n2)-c2ccc(Cl)cc2C(c2c(F)cccc2OC)=NC3)ccc1C(=O)O", "Potency": "10.8 nM (active)"}, {"smiles": "CC(=O)c1c(C)c2cnc(Nc3ccc(N4CCNCC4)cn3)nc2n(C2CCCC2)c1=O", "Potency": "17100 nM (active)"}, {"smiles": "CN(c1ncccc1CNc1nc(Nc2ccc3c(c2)CC(=O)N3)ncc1C(F)(F)F)S(C)(=O)=O", "Potency": "857 nM (active)"}, {"smiles": "Cc1ccccc1-n1c(Cn2ncc3c(N)ncnc32)nc2cccc(C)c2c1=O", "Potency": "7640 nM (active)"}, {"smiles": "Cc1n[nH]c(C)c1Cc1sc2c(c1C(=O)N1C[C@H](O)CO1)c(=O)n(C)c(=O)n2CC(C)C", "Potency": "393 nM (active)"}, {"smiles": "CS(=O)(=O)c1cccc(CNc2nc(Nc3ccc4c(c3)CCC(=O)N4)ncc2C(F)(F)F)c1", "Potency": "192 nM (active)"}, {"smiles": "CCc1c(C(=O)C(N)=O)c2c(OCC(=O)O)cccc2n1Cc1ccccc1", "Potency": "inactive"}, {"smiles": "O=c1[nH]c(-c2ccc(C(F)(F)F)cc2)nc2c1CSCC2", "Potency": "9610 nM (active)"}, {"smiles": "O=C(O)c1ccc2c(c1)nc(Nc1cccc(Cl)c1)c1ccncc12", "Potency": "2150 nM (active)"}]}]}
